Experimental data: PubChem BioAssay
Values joined by “and” are separate entries in the source; they are usually repeats but may differ in a detail not shown here. Equal values may be shown once.

These compounds were tested against Focal adhesion kinase 1 (Homo sapiens) (UniProt Q05397) (assay: PTK2 protein binding on printed compound slides – biochemical, small-molecule microarray, 635/667 nm fluorescence, BSA, DTT, primary screen (AID 1130;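 further: composite of spot emission at 667 nm and signal to noise over triplicate slides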)). Conditions: 635 nm fluorescence, higher = more signal.
Focal adhesion kinase 1 (Homo sapiens), sequence (Q05397 whole entry, looked up): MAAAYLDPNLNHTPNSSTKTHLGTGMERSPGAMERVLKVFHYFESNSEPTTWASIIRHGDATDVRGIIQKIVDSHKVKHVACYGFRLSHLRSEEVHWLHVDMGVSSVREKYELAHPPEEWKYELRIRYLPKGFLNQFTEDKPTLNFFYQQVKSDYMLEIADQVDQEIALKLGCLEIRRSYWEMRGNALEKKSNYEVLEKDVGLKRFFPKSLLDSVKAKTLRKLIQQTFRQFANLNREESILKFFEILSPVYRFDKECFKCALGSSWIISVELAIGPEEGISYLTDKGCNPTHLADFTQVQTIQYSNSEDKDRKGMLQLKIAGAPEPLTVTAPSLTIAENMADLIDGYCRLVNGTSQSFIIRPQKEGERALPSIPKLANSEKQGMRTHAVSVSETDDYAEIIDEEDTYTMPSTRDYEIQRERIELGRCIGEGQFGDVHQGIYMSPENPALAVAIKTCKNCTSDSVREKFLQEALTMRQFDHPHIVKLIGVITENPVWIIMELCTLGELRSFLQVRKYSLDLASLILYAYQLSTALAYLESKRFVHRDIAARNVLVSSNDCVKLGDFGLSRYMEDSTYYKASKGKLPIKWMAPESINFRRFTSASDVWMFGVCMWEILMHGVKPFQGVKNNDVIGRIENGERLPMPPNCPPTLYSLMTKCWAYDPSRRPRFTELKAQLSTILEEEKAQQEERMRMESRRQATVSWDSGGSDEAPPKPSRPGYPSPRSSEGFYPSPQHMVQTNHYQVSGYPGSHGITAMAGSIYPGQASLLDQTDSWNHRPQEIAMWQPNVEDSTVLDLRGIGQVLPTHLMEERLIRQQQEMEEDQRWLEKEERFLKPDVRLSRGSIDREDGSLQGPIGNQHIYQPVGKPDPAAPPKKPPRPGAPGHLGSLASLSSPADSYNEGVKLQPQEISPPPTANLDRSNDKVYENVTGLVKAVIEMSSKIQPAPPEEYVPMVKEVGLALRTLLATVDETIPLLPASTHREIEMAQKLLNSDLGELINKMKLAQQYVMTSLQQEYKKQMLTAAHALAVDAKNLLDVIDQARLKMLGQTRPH

Compound	composite z-score
C[C@@H](ON=C1[C@H]2CCn3c(=O)n(-c4ccccc4)c(=O)n3[C@H]2[C@H](O)[C@@H]2O[C@H]12)c1cn([C@H](CO)Cc2ccccc2)nn1	-0.109
CCOC(=O)C[C@H]1[C@H](OC(=O)c2ccccc2-c2ccccc2)[C@@H](NC(=O)Cc2ccc(OC)cc2)c2cc(OCCCO)ccc2N1C(=O)c1ccc2ccccc2n1	-0.0875 and 0.194
CCOC(=O)[C@H](CC(C)C)NC(=O)CCC1CC(OC(=O)NCc2cccc3ccccc23)CC2(CCCC(COC(=O)NCc3ccccc3)O2)O1 (some centres undefined)	-0.159
Cc1ccc(S(=O)(=O)N[C@@H]2COC(=O)CC=C[C@@H](C)[C@@H]3C=C[C@H](O)[C@@H](COC(=O)CC=C[C@H]2C)O3)cc1	-0.466 and -0.318
CO[C@@H]1COC(=O)[C@H](Cc2ccccc2)NC(=O)CC=C[C@@H](C)[C@H](OC)COC(=O)[C@@H](C)NC(=O)CC=C[C@H]1C	-0.129 and 0.183

The compounds below were run on Fibrinogen (Alexa647-labelled) (assay: Alexa647-fibrinogen binding to printed small molecules – biochemical, small-molecule microarray, 635/667 nm fluorescence, artefact control for SMM control-protein annotation, profiling panel (AID 1131;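 further: z-score merges 667 nm fluorescence with per-spot signal-to-noise over triplicate slides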)). Conditions: fibrinogen-A647 binding fluorescence, higher = more signal.

Compound	composite z-score
CC(C)=NOC[C@@H](O)COCc1ccco1	-1.83
COC(=O)C1=C(C)N(Cc2ccccc2)C2=C(C(C)=O)C[C@@](O)(C(=O)OC)C(=O)N2[C@@H]1c1ccccc1	-0.378 and 1.02
COC(=O)[C@@]1(Cc2ccc(OC)cc2)[C@H]2c3cc(C(=O)N(C)C)n(Cc4ccc(O)c(OC)c4)c3C[C@H]2CN1C(=O)c1ccccc1	0.0218 and 0.962
C=CC[C@H](O)c1ccc(OCCO)cc1	-0.0902 and -3.21
CC(C)=NO[C@@H](C)c1cc(-c2c(C)cc(C)cc2C)no1	-0.268
C[N+](C)(C)CCCCNC(=O)[C@H]1C[C@H]2C(=O)N[C@@H](CCCC[N+](C)(C)C)C(=O)N2[C@H]1c1ccc(O)cc1	0.56 and -1.1
C[C@@]1([C@@H](NC(=O)Cc2ccccc2)c2ccc(-c3ccccc3)cc2)C[C@H]1C1CCCCC1	0.666 and 0.314 and 0.934
CCN1C(=O)[C@H]2[C@H]3[C@H](O)[C@H](O)CC(=NOC)[C@@H]3CC[C@H]2C1=O	0.245
O=C1NC(=O)C2C1C=CC(C(O)c1ccc([N+](=O)[O-])cc1)N2Nc1ccc(Cl)cc1Cl (centres undefined)	0.969 and 0.703
C=C[C@H](C)[C@@H](O)c1ccc(OCCO)cc1	-1.48 and 0.462
CC(C)CON=C1C[C@@H](O)[C@@H](O)[C@@H]2[C@@H]3C(=O)N(c4cccc(Oc5ccccc5)c4)C(=O)[C@@H]3CC[C@H]12	0.202
CO[C@H]1COC(=O)CC=C[C@@H](C)COC(=O)[C@H](CCSC)NC(=O)CC=C[C@@H]1C	-1.19 and -1.63
C=C[C@@H](OC)[C@H](O)c1ccc(OCCO)cc1	-1.95 and -1.4
CCOC(=O)c1ccc(NC(=O)O[C@H]2[C@H](OC(=O)Nc3ccccc3)[C@@H](OC(=O)Nc3ccccc3)[C@@H](OC)O[C@@H]2CO)cc1	1
C=CCN(C(=O)C(c1cccs1)N(CCOCCO)C(=O)/C=C\C(=O)O)c1ccc(OC)cc1 (centres undefined)	-0.627 and -1.54
C#CCN1C(/C=C/c2ccccc2)C(=O)OC[C@H]1c1ccccc1 (some centres undefined)	-0.106 and 0.137
CO[C@@H]1COC(=O)CC=C[C@H](C)COC(=O)[C@H](C)NC(=O)CC=C[C@H]1C	-0.607
Cc1cc2c(nc1C)CCCN2CC(O)CN1CCCc2nc(-c3ccc(Br)cc3)ccc21 (centres undefined)	0.887 and 0.695
C=CCN(CCCCC)C(=O)C(c1cccs1)N(CCOCCO)C(=O)/C=C\C(=O)O (centres undefined)	-1.57 and -1.63
COc1ccc(-c2ccc3c(n2)CCCN3CC(O)CN2CCCc3nc(-c4ccc(Br)cc4)ccc32)cc1 (centres undefined)	0.572 and 0.757
C=C[C@H](OC)[C@@H](O)c1ccc(OCCO)cc1	-2.46 and -1.57
C=CCN(C(=O)C1N(CCCCCCO)C(=O)C2C(C(=O)O)C3C=CC21O3)c1ccc(OC)cc1 (centres undefined)	-1.05 and -2.02
O=C1C[C@]2(c3ccc([N+](=O)[O-])cc3)C(=O)N(Cc3ccccc3)c3cc(CO)ccc3[C@H]2N1C1CCCCC1	-0.437 and -0.106
C=CCN(C(=O)C1N(c2c(Cl)cccc2CO)C(=O)C2C(C(=O)O)C3C=CC21O3)c1ccc(OC)cc1 (centres undefined)	-0.79 and -1.58
C=CCN(C(=O)C1N(CCOCCO)C(=O)C2C(C(=O)O)C3C=CC21O3)C(C)(C)C (centres undefined)	-4.25 and -0.473
COC(=O)C1=C2N(Cc3ccccc3)C(C)=C(C(=O)OC)[C@@H](c3ccccc3)N2C(=O)[C@](O)(C(=O)OC)C1	0.985 and 0.0539
O=c1n(-c2ccccc2)c(=O)n2n1CC[C@@H]1C(=NOC[C@@H](O)COCc3ccco3)[C@H]3O[C@H]3[C@@H](O)[C@@H]12	-0.309 and -0.105
CC(CO)N1C(=O)[C@@H]2C3C(=O)OCCC=C[C@H]3OC23C=CCN(c2ccc(Cl)cc2)C(=O)[C@@H]13 (some centres undefined)	-0.697 and 0.363
CC(C)[Si]1(C(C)C)OCc2cc(CCCc3cc4c(c(CCc5ccccc5)n3)[Si](C(C)C)(C(C)C)OC4)nc(CCc3ccccc3)c21	-0.551 and 0.0539
